Where “and” joins values, the source holds several entries; their conditions need not be identical. Equal entries are not always repeated. About 2,000 (36%) of roughly 5,500 compounds were called active. Not shown: some 18% with an inconclusive outcome. Rule as the data show it: active = normalized growth mostly below about 0.91 (no sharp cut-off); inconclusive = no clear call, values can overlap the other calls; inactive = mostly above about 0.92. The list shows a part of the results.
Assay: chemical genetic growth profiling, strain panel (AID 1159580);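 also: tested at 20 µM; growth read once vehicle control cultures reached saturation at 30 °C; 1 = growth at the plate median or of vehicle wells; lower values mean less growth of the strain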
Conditions: S. cerevisiae deletion strains, growth OD

Measured: normalized growth

Nc1ccc(S(=O)(=O)NC(=O)c2ccccc2)cc1
inactive: locus YAL013W, strain DEP1, hits give low values 1.01 | locus YAL021C, strain ccr4, hits give low values 0.985 | locus YAL026C, strain drs2, hits give low values 1 | locus YAL030W, strain snc1, hits give low values 1.01 | locus YBL061C, strain skt5, hits give low values 0.99 | locus YBR009C, strain hhf1, hits give low values 0.959 | locus YBR021W, strain FUR4, hits give low values 1.04 | locus YBR023C, strain chs3, hits give low values 0.995 | locus YBR171W, strain sec66, hits give low values 0.992 | locus YBR229C, strain ROT2, hits give low values 1.01 | locus YBR231C, strain swc5, hits give low values 0.992 | locus YBR279W, strain paf1, hits give low values 0.985 | locus YCL011C, strain gbp2, hits give low values 1 | locus YCL016C, strain dcc1, hits give low values 1.01 | locus YCL029C, strain bik1, hits give low values 1.02 | locus YCL061C, strain MRC1, hits give low values 0.979 | locus YCL069W, strain vba3, hits give low values 0.968 | locus YCR088W, strain abp1, hits give low values 0.978 | locus YDL005C, strain med2, hits give low values 0.992 | locus YDL035C, strain GPR1, hits give low values 1.01 | locus YDL040C, strain nat1, hits give low values 0.998 | locus YDL074C, strain BRE1, hits give low values 1.01 | locus YDL101C, strain DUN1, hits give low values 1.01 | locus YDL134C, strain PPH21, hits give low values 1.02 | locus YDL185W, strain tfp1, hits give low values 0.999 | locus YDL192W, strain arf1, hits give low values 1.02 | locus YDR001C, strain nth1, hits give low values 0.975 | locus YDR069C, strain doa4, hits give low values 0.973 | locus YDR101C, strain arx1, hits give low values 1.02 | locus YDR137W, strain rgp1, hits give low values 0.959 | locus YDR159W, strain sac3, hits give low values 0.948 | locus YDR162C, strain NBP2, hits give low values 1 | locus YDR195W, strain ref2 0.957 | locus YDR297W, strain sur2, hits give low values 0.997 | locus YDR318W, strain mcm21, hits give low values 1.03 | locus YDR334W, strain swr1, hits give low values 0.934 | locus YDR335W, strain msn5, hits give low values 0.985 | locus YDR388W, hits give low values 1.02 | locus YDR392W, strain spt3, hits give low values 1.01 | locus YDR502C, strain sam2, hits give low values 1.03 | locus YEL003W, strain gim4, hits give low values 0.99 | locus YEL037C, strain rad23, hits give low values 0.988 | locus YEL061C, strain CIN8 (second series), hits give low values 0.993 | locus YEL061C, strain CIN8, hits give low values 1.01 | locus YER015W, strain faa2, hits give low values 0.998 | locus YER016W, strain bim1, hits give low values 0.974 | locus YER110C, hits give low values 1.03 | locus YER111C, strain swi4, hits give low values 1.01 | locus YER155C, strain BEM2 (second series), hits give low values 1.02 | locus YER155C, strain BEM2, hits give low values 1.01 | locus YER167W, strain BCK2, hits give low values 1 | locus YFR010W, strain ubp6, hits give low values 0.951 | locus YGL078C, strain dbp3, hits give low values 1.02 | locus YGL086W, strain mad1, hits give low values 1.01 | locus YGL167C, strain pmr1, hits give low values 0.964 | locus YGL173C, strain kem1, hits give low values 0.986 | locus YGL227W, strain vid30, hits give low values 0.967 | locus YGL240W, strain doc1, hits give low values 0.998 | locus YGL248W, strain PDE1, hits give low values 1 | locus YGL253W, strain hxk2, hits give low values 0.989 | locus YGR135W, strain pre9, hits give low values 1.02 | locus YGR252W, strain gcn5, hits give low values 0.997 | locus YHR013C, strain ard1, hits give low values 0.98 | locus YHR027C, strain rpn1, hits give low values 0.993 | locus YHR030C, strain SLT2, hits give low values 1.01 and 0.995 | locus YHR079C, strain IRE1 (second series), hits give low values 1.01 | locus YHR079C, strain IRE1, hits give low values 0.98 | locus YHR094C, strain hxt1, hits give low values 1.01 | locus YHR129C, strain ARP1, hits give low values 0.996 | locus YHR142W, strain chs7, hits give low values 0.997 | locus YHR200W, strain rpn10, hits give low values 1.02 | locus YIL066C, strain RNR3, hits give low values 1.01 | locus YIL073C, strain SPO22, hits give low values 1.06 | locus YIL125W, strain kgd1, hits give low values 1.01 | locus YIR030C, strain dcg1, hits give low values 1.02 | locus YJL092W, strain hpr5, hits give low values 0.993 | locus YJL095W, strain BCK1 (second series), hits give low values 0.996 | locus YJL095W, strain BCK1, hits give low values 0.994 and 0.999 | locus YJL115W, strain asf1, hits give low values 0.999 | locus YJL129C, strain trk1, hits give low values 0.983 | locus YJL134W, strain LCB3, hits give low values 1.01 | locus YJL154C, strain vps35, hits give low values 0.99 | locus YJL164C, strain tpk1, hits give low values 0.979 | locus YJL166W, strain qcr8, hits give low values 0.983 | locus YJL168C, strain set2, hits give low values 1.01 | locus YJL187C, strain SWE1 (second series), hits give low values 1.01 | locus YJL187C, strain SWE1, hits give low values 0.992 | locus YJR043C, strain POL32, hits give low values 1.01
